# Reference: PubChem BioAssay (Tox21)
# Records with an inconclusive call do not appear. Entries that show only a call come without a potency. Calls of active or inactive are those of the source. The call rests on the fitted dose curve; in most records, active means well fitted activation curve with a large enough effect in the repeat runs; inconclusive means weak or mixed curves; inactive means flat fitted curve, though single readings scatter.
# Test: A CellTox Green Cytotoxicity Assay to monitor cytotoxicity in HEK293 cells - 40 hour (AID 1224871); further: nearly all actives have a fitted effect of over 45% in size
# Conditions: CellTox Green fluorescence; series mostly up to 76.8 µM; cytotoxicity increase: at the top concentration
# Text: National Center for Advancing Translational Sciences [NCATS]
# NIH Chemical Genomics Center [NCGC]
# U.S. Environmental Protection Agency [EPA]
# National Institutes of Environmental Health Sciences [NIEHS]
# National Toxicology Program [NTP]
# Cell-based models are critical for drug discovery. Determining the natural cytotoxic effects resulting from test compounds is an essential research activity. A CellTox Green Cytotoxicity Assay to monitor cytotoxicity in real time of continues cell culture during 40 hours of the compound treatment was used to screen Tox21 10K library compounds in Hek293 cells. CellTox Green Cytotoxicity Assay is a nonlytic, homogeneous, biofluorescent method to measure cytotoxicity in cell culture after experimental manipulation. The assay system uses a proprietary asymmetric cyanine dye that is excluded from viable cells but preferentially stains the dead cell's DNA. […] Viable cells produce no appreciable increases in fluorescence. Therefore, the fluorescence signal produced by the binding interaction with dead cell DNA is proportional to cytotoxicity.
# The mixture of Hek293 cell suspension and reagents were dispensed at 600cells/6 ul/well in 1536-well tissue culture treated black solid bottom plates using a Multidrop dispenser. After the assay plates were incubated at a 37 C/5% CO2 incubator for 5 hours, 23 nL of compounds dissolved in DMSO, positive and negative controls was transferred to the assay plate by a pintool work station. The plates were incubated at 37 C for 40 hours. The fluorescence intensity were measured at 0h, 8h, 16h, 24h, 32h and 40h time points using ViewLux plate reader during compound treatment.
# Potency means the concentration at half of the fitted maximal effect.
SMILES,Potency,cytotoxicity increase
CC12CC1(C)C(=O)N(c1cc(Cl)cc(Cl)c1)C2=O (stereo not given),inactive,–
CC[N+](=O)[O-],inactive,–
C=CCN=C=S,inactive,–
N#CN=C(N)N,inactive,–
COC(C)(C)CCCC(C)C/C=C/C(C)=C/C(=O)OC(C)C (stereo not given),inactive,–
O=C(O)CCCc1ccc(N(CCCl)CCCl)cc1,inactive,–
COS(=O)(=O)OC,inactive,–
Cc1ccc(N=C=O)cc1N=C=O,inactive,–
OCCCCO,inactive,–
O=C(O)COc1ccccc1,inactive,–
ClCCOCCCl,inactive,–
CCOP(=S)(OCC)Oc1ccc([N+](=O)[O-])cc1,inactive,–
O=S(=O)(O)OOS(=O)(=O)O,inactive,–
OCC(O)CCl (stereo not given),inactive,–
CN(C)CCC#N,inactive,–
Cc1cccc(N)c1C,inactive,–
O=C(O)C1C(C(=O)O)C2(Cl)C(Cl)=C(Cl)C1(Cl)C2(Cl)Cl (stereo not given),inactive,–
Sc1ccccc1,inactive,–
CN(C)C(=O)C(c1ccccc1)c1ccccc1,inactive,–
c1ccc2c(c1)CCCC2,inactive,–

SMILES,Potency,cytotoxicity increase
N#Cc1ccccn1,inactive,–
Nc1ccc([As](=O)(O)O)cc1,inactive,–
Nc1nc(N)nc(NC2CC2)n1,inactive,–
CC(=O)/C=C/c1ccccc1,inactive,–
Cc1cc(Cl)ccc1OC(C)C(=O)O (stereo not given),inactive,–
[N-]=[N+]=CC(=O)OC[C@H](N)C(=O)O,–,0% [at 35.3 µM] (inactive)
CN(C)NC(=O)CCC(=O)O,inactive,–
CNCC(O)c1ccc(O)cc1 (stereo not given),inactive,–
Cl[C@H]1OCCO[C@@H]1Cl,inactive,–
C[C@H]1C(=O)O[C@@H]2CCN3CC=C(COC(=O)[C@](C)(O)[C@]1(C)O)[C@H]23,inactive,–
Cc1cccc(C)c1NC(=O)CN1CCCC1=O,inactive,–
Cc1cccc(C)c1N,inactive,–
O=C(O)C(Br)Br,inactive,–
CNc1cnn(-c2cccc(C(F)(F)F)c2)c(=O)c1Cl,inactive,–
CCOC(=O)CC(SP(=O)(OC)OC)C(=O)OCC (stereo not given),inactive,–
CC(=O)C1CCOC1=O (stereo not given),inactive,–
COP(=S)(OC)SCN1C(=O)c2ccccc2C1=O,inactive,–
OCc1ccco1,inactive,–
Clc1cnc(Oc2ccc(Oc3ncc(Cl)cc3Cl)cc2)c(Cl)c1,24.5 µM (active),–
Nc1cccc(Cl)c1,inactive,–
